We go through 62 compounds from PMC9574860, “Chemical Toolkit for PARK7: Potent, Selective, and High-Throughput” (Journal of Medicinal Chemistry, 2022).

Molecules are shown by their SMILES. The campaign covered roughly 7,900 compounds. About 400 (5.1%) showed an effect of 50% or more. This excerpt belongs to a sample that is enriched for strong results.

Chain of Parkinson's disease protein 7 (PARK7/DJ1) (Q99497 whole entry, looked up, the tested form may be a part): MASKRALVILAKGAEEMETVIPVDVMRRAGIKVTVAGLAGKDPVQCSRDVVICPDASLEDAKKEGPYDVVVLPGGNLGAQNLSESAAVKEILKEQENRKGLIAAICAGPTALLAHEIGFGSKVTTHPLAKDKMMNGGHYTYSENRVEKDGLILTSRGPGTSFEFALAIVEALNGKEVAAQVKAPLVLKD

This assay deals with Parkinson's disease protein 7 (PARK7/DJ1) (human, UniProt Q99497). The experiment in a line: primary screen, percent inhibition; read as competition with a fluorescent probe by fluorescence polarization; higher = more effect of the substance. Conditions: 100 µM. An outline of the steps:
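Fluorescence-polarization probe displacement (JYQ-107, 20 nM final, 2 h) after 2 h preincubation of PARK7 (0.2 μM final) with each fragment at 100 μM final. Read-out ex/em 480/520 nm; remaining activity derived from FP signal loss relative to reference controls.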
Compound `COc1ccc(C(=O)CCl)cc1` came in with an Inhibition % of 3.52%. On to `COC(=O)c1cccc(S(=O)(=O)F)n1`, for which the Inhibition % is 7.02%.

The compound `CN1CN=C(S)NC1` yielded an Inhibition % of 3.57%. Compound `Cc1nonc1C(=O)CCl` showed an Inhibition % of 97.9%. Take `COc1ccc(N2CCN(C(=O)CCl)CC2)cc1`: the Inhibition % was 28.8%.

`Cc1ccccc1CN(C)C(=O)CCl` came in with an Inhibition % of 56.6%. `Cc1cc(C(=O)CCl)c(C)n1C1CCS(=O)(=O)C1` (centres unmarked): the Inhibition % is given as 35.7%. The figure for `C=CCNC(=O)C(C#N)=Cc1cccc(O)c1` is 4.34%. As to `COCC(C)NS(=O)(=O)C=Cc1ccc(Cl)cc1` (centres unmarked), the Inhibition % amounted to 13.7%. The figure for `O=[N+]([O-])c1cccc(S(=O)(=O)F)c1` is 99.2%; for `CSc1ccc(CN(C)C(=O)CCl)cc1` it is 14.4%; for `COc1ncc(B2OC(C)(C)C(C)(C)O2)cn1` it is 4.41%.

The compound `NC(=O)C1CCCN(C(=O)CCl)C1` (centres unmarked) came in with an Inhibition % of 35.5%. Turning to `C=CC(=O)Nc1ccc(OC)c(F)c1`, the Inhibition % is 4.48%. The figure for `CC(c1ccsc1)N1CCN(c2ccc(C#N)nc2)CC1` (centres unmarked) is 7.22%. Take `C=CC(=O)N1CCN(S(=O)(=O)CC)C[C@H]1C`: the Inhibition % came to 12.6%. For the compound `O=C(CCl)c1ccc(O)cc1O`, the Inhibition % was 81.9%. Under `O=C(O)CNC(=O)C12CC3CC(CC(Cl)(C3)C1)C2` stands 7.56%; under `COC(F)(F)C(F)(F)c1ccc(B2OC(C)(C)C(C)(C)O2)cc1`, 6.09%; under `Sc1ccc(Cl)nn1`, 53.5%. Under `Cl.ClCCN1CC2CCC(C1)O2` stands 3.05%. The figure for `O=C(c1ccccc1)N1CCCC(CS(=O)(=O)F)C1` (centres unmarked) is 71.4%; for `C=CC(=O)NCCc1nnc2n1CCCCC2` it is 8.54%. `O=C(CCl)NCC(=O)N1CCCC1` registered an Inhibition % of 2.12%. Compound `N#CSc1c(Cl)nc2sccn12` gave an Inhibition % of 13.7%.

Consider `CC1CC(N2CCc3sccc3C2)C(=O)O1` (centres unmarked), for which the Inhibition % worked out at 13.9%.

For `O=C(Oc1ccccc1)N1CC(O)C1`, the Inhibition % worked out at 29%. Under `COc1ccc(B2OC(C)(C)C(C)(C)O2)c(C#N)c1` stands 7.16%. Take `CN(C)c1ccc(Cl)cc1NC(=O)CCl`: the Inhibition % is 1.39%. Under `O=C(CCCl)N1CCc2ccccc21` stands 3.9%. `ClCCCc1cccnc1` gave an Inhibition % of 7.37%. The figure for `O=C(O)C=CC(=O)Nc1ccc2[nH]ncc2c1` is 77.7%; for `O=C(CCl)Nc1ccc(F)cc1Cl` it is 13.8%. For `CC(C)NC(=O)C(C#N)=Cc1cccc(O)c1`, the Inhibition % is listed as 19.6%. `FC(F)(F)c1ccccc1OCC1CO1` (centres unmarked) displayed an Inhibition % of 11.7%.

`C=CC(=O)N1CC(OC)Cc2ccccc21` (centres unmarked) displayed an Inhibition % of 13.5%. In turn, `C=CC(=O)N[C@H]1C[C@H](c2ccccc2F)C1` gave an Inhibition % of 10.2%. Compound `O=C(CCl)NCc1ccc(OC(F)(F)F)cc1` registered an Inhibition % of 5.21%. Under `CN(CC(=O)Nc1ncc(S(=O)(=O)F)s1)S(C)(=O)=O` stands 9.17%; under `C#CC(=O)Nc1cc2ccccc2cc1C(=O)O`, 29.8%; under `NC(=O)c1ccsc1NC(=O)CCl`, 84.7%. Regarding `CC1(C)OB(c2ccc(N)c(F)c2)OC1(C)C`, the Inhibition % was determined as 1.59%. The compound `C=CC(=O)NC1CC(OC)C12CCC2` (centres unmarked) came in with an Inhibition % of 3.73%. Compound `Cc1ccccc1CCNC(=O)CCl` registered an Inhibition % of 8.29%. In the case of `Cc1nc(S)c(C#N)cc1C(=O)Nc1ccccc1`, the Inhibition % is recorded as 10.1%. Regarding `Nc1ccc2nc(S)ccc2c1`, the Inhibition % worked out at 67.6%. The figure for `Cc1cc(C)n(S(=O)(=O)N2CCCCC2)n1` is 7.02%; for `Cc1ccnc(NS(=O)(=O)c2ccc(S(=O)(=O)F)cc2)c1` it is 16.1%.

For the compound `Cc1cc(C=C(C#N)C(N)=O)c(C)n1Cc1ccco1`, the Inhibition % is 7.44%. The figure for `N#Cc1nc2cc(N)ccc2s1` is 55.6%; for `O=C(O)C=CC(=O)Nc1ccc(F)cc1` it is 7.34%; for `C=CC(=O)N1CCC(C(=O)NCC(F)(F)F)C1` (centres unmarked) it is 4.08%. As for `CC1CC1C(=O)N1CCC(CS(=O)(=O)F)CC1` (centres unmarked), the Inhibition % stood at 25.9%.

With `Cc1ccc(NC(=O)CCl)cc1S(N)(=O)=O`, the Inhibition % was 17.6%. `COC(C)c1cccc(NC(=O)c2cccnc2S)c1` (centres unmarked) returned an Inhibition % of 4.97%. In the case of `Cc1ccc(Cc2cnc(NC(=O)CCl)s2)cc1`, the Inhibition % turned out to be 7.26%. The compound `CC1CCCCC1NC(=O)Cn1cnc(C#N)n1` (centres unmarked) registered an Inhibition % of 5.45%. `O=C(CCl)Nc1ccc(S(=O)(=O)N2CCCCC2)cc1`: the Inhibition % is recorded as 92.7%. `Cn1ccc(NS(=O)(=O)c2cccc(S(=O)(=O)F)c2)n1` came in with an Inhibition % of 97.7%. `C=CC(=O)N1CCOc2c(F)ccc(F)c21`: the Inhibition % is given as 9%. `O=C(CCl)N1CCOC(c2ccc(F)cc2)C1` (centres unmarked) returned an Inhibition % of 95.3%. Turning to `O=S(=O)(C=Cc1ccccc1)Nc1ccc(F)cn1`, the Inhibition % stood at 6.27%.
